We go through 20 compounds from PubChem BioAssay AID602261 (Sanford-Burnham Center for Chemical Genomics, 2012).

Structures are written as SMILES. The campaign covered roughly 360,000 compounds. About 2,400 (0.67%) were called active. Shown is part of a subset that was picked to be rich in actives. Values without a mark were called inactive.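 The calls were made as follows: active = compounds whose normalised, plate-corrected inhibition of enzyme fluorescence in the single-dose primary screen is 50% or more; inactive = the rest.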

In general, inhibition refers to the drop in the measured response relative to a control, in per cent.

Fatty acid synthase (Homo sapiens), sequence (P49327 whole entry, looked up, the tested form may be a part): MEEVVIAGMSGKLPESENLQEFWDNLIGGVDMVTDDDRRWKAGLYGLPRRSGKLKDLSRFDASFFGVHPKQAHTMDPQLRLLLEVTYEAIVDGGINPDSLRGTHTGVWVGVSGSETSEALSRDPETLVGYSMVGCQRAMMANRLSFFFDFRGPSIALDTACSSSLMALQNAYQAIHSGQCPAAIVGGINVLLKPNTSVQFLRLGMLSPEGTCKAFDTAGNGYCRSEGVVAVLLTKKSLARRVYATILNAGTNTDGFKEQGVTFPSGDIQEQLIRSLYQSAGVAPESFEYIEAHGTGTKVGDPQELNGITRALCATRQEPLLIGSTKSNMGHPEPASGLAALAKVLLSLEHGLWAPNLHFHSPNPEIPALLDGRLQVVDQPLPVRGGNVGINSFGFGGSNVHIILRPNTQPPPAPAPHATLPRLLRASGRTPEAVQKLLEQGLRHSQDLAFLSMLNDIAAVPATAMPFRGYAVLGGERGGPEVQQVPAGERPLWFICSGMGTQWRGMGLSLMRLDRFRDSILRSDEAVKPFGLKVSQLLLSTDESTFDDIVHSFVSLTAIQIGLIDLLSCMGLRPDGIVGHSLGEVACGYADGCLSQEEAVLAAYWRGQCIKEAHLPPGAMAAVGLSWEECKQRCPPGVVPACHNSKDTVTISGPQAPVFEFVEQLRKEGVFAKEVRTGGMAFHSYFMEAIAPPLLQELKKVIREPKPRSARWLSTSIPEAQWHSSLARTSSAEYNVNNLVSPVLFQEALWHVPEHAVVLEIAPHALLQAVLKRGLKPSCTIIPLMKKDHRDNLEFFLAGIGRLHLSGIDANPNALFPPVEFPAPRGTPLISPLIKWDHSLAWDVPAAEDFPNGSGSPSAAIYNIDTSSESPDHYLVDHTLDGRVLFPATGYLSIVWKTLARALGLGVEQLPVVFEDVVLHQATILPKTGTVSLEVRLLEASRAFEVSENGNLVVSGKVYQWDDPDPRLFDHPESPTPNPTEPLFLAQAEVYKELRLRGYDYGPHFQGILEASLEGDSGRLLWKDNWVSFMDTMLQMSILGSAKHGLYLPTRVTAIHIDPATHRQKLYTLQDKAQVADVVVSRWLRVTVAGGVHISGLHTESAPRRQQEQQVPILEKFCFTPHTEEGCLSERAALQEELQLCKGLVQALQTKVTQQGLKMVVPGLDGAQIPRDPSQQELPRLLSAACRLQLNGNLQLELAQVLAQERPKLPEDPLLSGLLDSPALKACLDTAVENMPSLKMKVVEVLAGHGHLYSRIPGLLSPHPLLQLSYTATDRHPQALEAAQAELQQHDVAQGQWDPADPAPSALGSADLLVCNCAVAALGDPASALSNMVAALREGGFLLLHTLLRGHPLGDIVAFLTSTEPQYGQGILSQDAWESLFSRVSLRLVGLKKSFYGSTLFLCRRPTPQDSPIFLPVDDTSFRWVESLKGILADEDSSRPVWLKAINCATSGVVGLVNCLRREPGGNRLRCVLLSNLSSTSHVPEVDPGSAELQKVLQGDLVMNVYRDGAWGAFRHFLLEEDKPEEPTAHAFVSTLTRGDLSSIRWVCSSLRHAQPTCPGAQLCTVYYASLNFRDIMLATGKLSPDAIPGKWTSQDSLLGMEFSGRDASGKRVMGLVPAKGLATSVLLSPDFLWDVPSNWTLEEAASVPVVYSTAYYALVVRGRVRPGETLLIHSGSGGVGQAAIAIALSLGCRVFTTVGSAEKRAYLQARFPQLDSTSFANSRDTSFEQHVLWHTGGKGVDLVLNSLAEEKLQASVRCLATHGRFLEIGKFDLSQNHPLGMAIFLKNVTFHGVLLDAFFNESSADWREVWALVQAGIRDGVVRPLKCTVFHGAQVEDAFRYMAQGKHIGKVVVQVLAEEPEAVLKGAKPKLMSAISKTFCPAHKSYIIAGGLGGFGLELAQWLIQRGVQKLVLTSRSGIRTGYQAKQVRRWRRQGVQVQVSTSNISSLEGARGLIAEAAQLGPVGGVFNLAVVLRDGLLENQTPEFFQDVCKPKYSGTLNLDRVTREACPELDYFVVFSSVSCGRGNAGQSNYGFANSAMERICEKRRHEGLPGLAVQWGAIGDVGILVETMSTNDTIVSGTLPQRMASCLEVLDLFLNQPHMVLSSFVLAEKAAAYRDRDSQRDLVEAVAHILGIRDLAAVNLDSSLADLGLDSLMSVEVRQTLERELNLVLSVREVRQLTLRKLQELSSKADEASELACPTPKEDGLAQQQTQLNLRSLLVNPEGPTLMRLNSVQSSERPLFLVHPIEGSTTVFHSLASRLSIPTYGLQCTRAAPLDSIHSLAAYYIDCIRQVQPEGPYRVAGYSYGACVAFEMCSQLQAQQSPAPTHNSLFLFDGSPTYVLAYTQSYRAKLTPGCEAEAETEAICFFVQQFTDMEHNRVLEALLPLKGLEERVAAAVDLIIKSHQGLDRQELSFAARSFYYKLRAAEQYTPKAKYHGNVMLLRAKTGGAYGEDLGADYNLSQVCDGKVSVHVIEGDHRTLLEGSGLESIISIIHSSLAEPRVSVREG

The test has as its target Fatty acid synthase (Homo sapiens) (UniProt P49327). In words: FAS thioesterase domain inhibitors, primary screen, biochemical, fluorescence intensity, uHTS (AID 602261).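 Also: 0% = DMSO with enzyme and 100% = substrate without enzyme.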 The settings on record: recombinant FAS-TE, OMFH fluorogenic substrate, fluorescence endpoint; at 15 µM; active compounds read high.
As for `O=C(O)CCn1cc(C=C2C(=O)NC(=S)NC2=O)c(-c2cccc(Br)c2)n1`, the inhibition was -3.4%.
On to `O=C1C2(Cl)C3(Cl)C4(Cl)C(Cl)(Cl)C5(Cl)C3(Cl)C1(Cl)C5(Cl)C24Cl` (stereo not given), for which the inhibition was 72.1% (active).
`CCOc1ccc(CN(CCCl)CCCl)cc1C(=O)OC`: the inhibition is -5.1%.
Take `CCOC(=O)C(O)(c1ccc(N=Cc2ccccc2O)c(C)c1)C(F)(F)F` (stereo not given): the inhibition is -4.3%.
For the compound `O=C(NC1CCCCC1)N1Cc2cc(N3CCCCC3)ccc2-n2nncc2C1`, the inhibition is -2.8%.
Consider `CC(C)Oc1cccc(C(=O)C2CCCN(C3CCOCC3)C2)c1` (stereo not given), for which the inhibition was -0.1%.
Take `CCCCCCCCCCCCn1ccc(=N)cc1`: the inhibition was -0.8%.
For `O=C1NCN(c2ccccc2)C12CCN(C(c1cccs1)c1nnnn1C1CCCCC1)CC2` (stereo not given), the inhibition was 14.5%.
The value for `O=c1[nH]c2ccccc2n1C1CCN(C(c2ccnc3ccccc23)c2nnnn2Cc2ccccc2)CC1` (stereo not given) was 5.1%.
`Cc1ccc(-c2cc(C(=O)N3CCC4(CC3)OCCO4)no2)cc1`: the inhibition is 1.5%.
For the compound `CC(=O)c1ccc(OC(NC(=O)Cc2ccccc2)C(Cl)(Cl)Cl)cc1` (stereo not given), the inhibition is 11.2%.
For `COc1ccc(-n2nnnc2C(c2cccc3ccccc23)N2CCC(n3c(=O)[nH]c4ccccc43)CC2)cc1` (stereo not given), the inhibition is 87.1% (active).
With `CCOC(=O)[C@]12Cc3ccccc3[C@H]1N(C1CCCCC1)C(=O)c1cc(OC)ccc12`, the inhibition is 67.5% (active).
Take `COc1cccc(C(c2nnnn2-c2ccc3c(c2)OCCO3)N2CCC3(CC2)C(=O)NCN3c2ccccc2)c1OC` (stereo not given): the inhibition was 62% (active).
As to `O=c1[nH]c2ccccc2n1C1CCN(C(c2ccccc2)c2nnnn2Cc2ccccc2)CC1` (stereo not given), the inhibition was 18.3%.
`CN(C)CC1CCCCC1OC(=O)c1ccc(Cl)c(Cl)c1` (stereo not given): the inhibition was -3.1%.
On to `CCOC(=O)[C@]12Cc3cc(OC)ccc3[C@H]1N(C(C)C)C(=O)c1ccccc12`, for which the inhibition was 36.7%.
For the compound `COC(=O)C1=C(c2ccc3ccccc3c2)C[C@@H]2CC[C@H]1N2C(=O)NCCO`, the inhibition is -1.8%.
On to `COc1ccc2c(c1O)-c1cccc3c1[C@@H](C2)N(C)CC3`, for which the inhibition is -2.4%.
On to `c1cncc(CNCCc2c[nH]c3ccccc23)c1`, for which the inhibition was 5.2%.
